# TDP1 cell CPT = DT40-hTDP1 cell growth loss with CPT | chicken DT40 Tdp1-/-;hTDP1 cells + 20 nM CPT, ATP luminescence, 48 h | Potency, µM (titrated, usually from 46.2 µM), hits mostly inhibitors | 420,000 tested, 12% active | AID 686979; further: nearly all actives have a fitted effect of over 55% in size
#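 Chicken DT40 Tdp1-/- cells complemented with human TDP1, 400 cells/well, exposed to compounds plus 20 nM camptothecin for at least 48 h at 37 C; viability read as ATP content by CellTiter-Glo luminescence.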
# IL-1B inflam inh = inhibitors of inflammasome signaling (IL-1 beta secretion); THP-1 LPS/ATP IL-1B secretion, AlphaLISA, 16 h; hits give low values; activity change, % at 57.5 µM; 360,000 tested, 4.7% active; in the data active means activity change below about -50%; inconclusive means mostly about -30% to -49%
#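 Secreted IL-1B measured by AlphaLISA bead assay after 16 h compound exposure of THP-1 cells; compounds (final up to 57.5 uM) added 1 h before LPS (250 ng/mL) and ATP (1.25 mM) stimulation; lower signal means less secretion.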
# HT1080NT lethal = kills 2HG-producing HT-1080-NT fibrosarcoma cells. HT-1080-NT fibrosarcoma viability, CellTiter-Glo ATP luminescence, 48 h. Potency, µM (highest dose often 46.1 µM), hits mostly cytotoxic. 360,000 tested, 1.6% active. AID 686970;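 further: NT is the 2HG producing partner of a matched IDH1 knockdown line; nearly all actives have a fitted effect of over 55% in size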
#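 Viability of the 2HG-overproducing fibrosarcoma line after 48 hours of compound exposure at 37 degrees C was determined by luminescence with CellTiter-Glo, and concentration-effect curves were then fitted and categorized.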
# HT1080 IDH1KD tx = kills HT-1080 cells with IDH1 knockdown; AID 686971; HT-1080 IDH1 knockdown viability, ATP luminescence, 48 h; Potency, µM (top dose mostly 46.1 µM), most hits filed as cytotoxic; 360,000 tested, 2% active
#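 Viability of IDH1-knockdown HT-1080 fibrosarcoma cells was assessed by CellTiter-Glo after 48 h at 37 °C with titrated compound; concentration-effect curves were classified by fit quality and response size.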
# DT40 TDP1 no CPT = qHTS for Inhibitors of human tyrosyl-DNA phosphodiesterase 1 (TDP1): qHTS in cells in absence of CPT; DT40 Tdp1-/- hTDP1 cells, no CPT, ATP luminescence, 48 h; Potency, µM (titrated, usually from 46.2 µM), hits mostly inhibitors; 420,000 tested, 15% active; AID 686978, 2013; further: nearly all actives have a fitted effect of over 55% in size
#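 Compound effects on proliferation are scored in DT40 Tdp1-/-;hTDP1 cells in the absence of CPT. ATP levels (CellTiter-Glo luminescence) are recorded after a ≥48 hr, 37 °C incubation.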
# Hits are given with their value; n = inactive; u = inconclusive; x = no result shown; [ ] = dose if it differs, or a comment. Sampled rows, rich in hits. Any-hit rate of the full collection: about 19%. Unless noted, the call rests on the fitted dose curve; in most records, active means well fitted curve in the direction sought with a large enough effect; inconclusive means small, poorly fitted or top-dose-only effect, or another doubt; inactive means no such curve, though single readings can be large; an effect the other way counts as inactive or inconclusive.
SMILES,TDP1 cell CPT,IL-1B inflam inh,HT1080NT lethal,HT1080 IDH1KD tx,DT40 TDP1 no CPT
O=S1(=O)CC(N2CCCC2)CN1Cc1cn(Cc2ccccc2)nn1 (stereo not given),n,n,n,n,n
CN1CCN(C(=O)C2CCC(=O)N(CCc3cccc(F)c3)C2)CC1 (stereo not given),n,n,n,n,n
O=C1CCC[C@@H]2CC(Nc3ccccc3)C[C@@H]3CCN1[C@H]23 (stereo not given in full),u,x,x,x,n
Cc1ccc2occ(CC(=O)N(Cc3ccccc3Cl)C3CCS(=O)(=O)C3)c2c1 (stereo not given),u,x,x,x,23µM
O=C(CNC1CCCCC1)Nc1cccc(C(F)(F)F)c1,n,-77,u,n,n
O=S(=O)(c1ccccc1)N1CCC(n2nnc3cc(F)ccc32)CC1,u,n,n,n,n
O=C(Nc1ccc2nc(N3CCOCC3)sc2c1)c1ccccc1,n,n,n,n,n
COc1ccccc1CN1CCOc2ccc(CN3CCCCC3CO)cc2C1 (stereo not given),n[9.04 µM],x,x,x,n
Cc1ccccc1OCC(=O)N=Nc1c(O)n(C)c2ccccc12,u,n,n,n,n
CCCN(CCC)c1ncnc2c1cnn2-c1ccc(OC)cc1,u,-65,n,n,u
Cc1nc(N)sc1C(=O)N/N=C/c1ccc([N+](=O)[O-])cc1,n,n,n,n,n
Cc1cc(CN(C)C(=O)c2ccc3nc(Cc4ccccc4F)oc3c2)on1,u,-81,n,n,u
CCOC(=O)c1sc(NC(=O)c2ccc(Br)o2)cc1C,u,u,n,n,16.4µM
COc1cccc(/C=C2\SC(=S)N(CCCC(=O)N3CCCCC3CCO)C2=O)c1 (stereo not given),u,-70,n,n,16µM
CCCCOc1ccc(CC(N)=O)cc1,n,x,n,n,n
CCCSc1nnc(NC(=O)Nc2ccccc2)s1,u,n,n,n,16µM
CC1CCCN(CCCNC(=O)c2cc3c(Cl)nc4ccccc4c3s2)C1 (stereo not given),10µM,x,u,23µM,7.3µM
CCOC(=O)c1csc(NNC=O)n1,n,n,n,n,n
Cc1nn(-c2ccc(N3CCCCC3)nn2)c(C)c1CCC(=O)Nc1ccc(F)c(F)c1,u,n,n,n,n
Cc1c2cnn(CC(=O)N3CCN(c4ccccc4)CC3)c(=O)c2c(C)n1Cc1ccc(F)cc1,21µM,x,x,x,13µM
C=CC[C@H](CC(=O)N(CCO)Cc1ccccc1)C(=O)N[C@H](COC(=O)[C@@H](CC=C)CC(=O)OC(C)(C)C)Cc1ccccc1,14.6µM,-79.9,u,u,13µM
Cc1c(NC(=O)/C(C#N)=C/c2ccccc2)c(=O)n(-c2ccccc2)n1C,n,n,n,n,n
c1ccc(Cc2nnc(N3CCCCC3)c3ccccc23)cc1,n,-86,n,u,u
O=C(Cc1ccccc1[N+](=O)[O-])NC1CC2CCC1C2 (stereo not given),n,n,n,n,n
N=c1c(-c2nc3ccccc3[nH]2)cc(C(=O)c2ccco2)nn1-c1ccccc1,2.59µM,n,n,n,3.26µM
SMILES,TDP1 cell CPT,IL-1B inflam inh,HT1080NT lethal,HT1080 IDH1KD tx,DT40 TDP1 no CPT
CC(=O)N1CC(C)Sc2ccc(S(=O)(=O)N3CCCCC3)cc21 (stereo not given),u,n,n,n,n
CCN1CCN(c2ccc(S(=O)(=O)N3CCCCC3)cc2NC(=O)CC(C)c2ccccc2)CC1 (stereo not given),u,u,n,n,u
CCc1nnc(NC(=O)CSc2nc3c(c(=O)n2C)SC(C)C3)s1 (stereo not given),u,n,n,n,20.6µM
CCOc1ccccc1CNC(=O)C1=C(C)C(=O)OC12CCN(C(C)=O)CC2,n,x,x,x,n
COc1ccc(NC(=O)CCCOc2ccc(Cl)c(C)c2)cc1S(=O)(=O)N1CCOCC1,u,n,n,u,u
COc1cc(-c2cc(NC(C)=O)c3ncc(-c4ccccc4)n3c2)cc(OC)c1OC,u,-60.4,u,u,u
CCOC(=O)Cc1csc(SCC(=O)Nc2cc(C)ccc2OC)n1,n,n,n,n,u
CCN(CC)S(=O)(=O)c1ccc(Cl)c(NC(=O)COc2ccc(OC)cc2[N+](=O)[O-])c1,u,n,n,n,u
CCOC(=O)c1nn(-c2ccccc2)c(=O)c2c(N)scc12,8.2µM,n,n,n,15µM
CN1/C(=C\C=Nc2cc(S(=O)(=O)N3CCOCC3)ccc2N2CCOCC2)C(C)(C)c2ccccc21,u,n,n,n,21µM
CCc1c(C)nc2ncnn2c1N1CCC(C(=O)N2CCN(c3ccc(F)cc3)CC2)CC1,16µM,n,n,n,15µM
CC(S(=O)(=O)c1ccccc1)S(=O)(=O)c1ccccc1,n,n,n,n,n
COC(=O)/C=C1/S/C(=N/N=C/c2ccco2)NC1=O,n,n,n,n,n
CN1C(=O)c2ccccc2C(C(=O)O)C1c1cn(C)c2ccccc12 (stereo not given),u,n,n,n,u
CCC(C)N(C)C1CCN(C(=S)Nc2cccc(SC)c2)CC1 (stereo not given),n,n,n,n,n
CCOC(=O)Cn1c(=N)n(Cc2ccc(C(C)(C)C)cc2)c2ccccc21,u,x,x,x,13µM
Cc1ccc(S(=O)(=O)NCc2ccccc2)cc1C(=O)NC(C)c1ccc(S(N)(=O)=O)cc1 (stereo not given),n,n,n,n,n
COc1ccc(-c2nc3ccc(NC(=O)COC(C)=O)cc3c(=O)n2Cc2ccccc2)cc1COc1ccc(NC(C)=O)cc1,u,x,n,n,11µM
CCCCCCNC(=O)N[C@@H](C(=O)NCCC[C@H]1CN2C(=NC[C@@H]2Cc2ccccc2)N1CCc1cccc(OC)c1)C(C)C,4.1µM,-91,n,n,4.6µM
Oc1ccc(Nc2nc3ccccc3nc2Nc2ccc(O)cc2)cc1,1.64µM,n,23.1µM,11.6µM,2.31µM
N#Cc1ccccc1Sc1ccccc1C(=O)N1CCOCC1,n,n,n,n,n
CCOC(=O)[C@]12CCCC=C1N(CCc1ccc(OC)c(OC)c1)C(=O)[C@H](CC(=O)N1CCCCC1)C2,15µM,n,n,n,12µM
Cc1cc[n+](CC(=O)c2ccc(F)cc2)cc1,n,x,x,x,n
c1ccc2c(-c3cc(C4CCNCC4)[nH]n3)cccc2c1,21µM,n,23µM,21µM,u
CCCCSc1nc2sc3c(c2c(=O)n1-c1ccc(OC)cc1)CCN(C)C3,u,n,n,n,u
SMILES,TDP1 cell CPT,IL-1B inflam inh,HT1080NT lethal,HT1080 IDH1KD tx,DT40 TDP1 no CPT
CC(C)NC(=O)N(C)C[C@@H]1OCCCC[C@@H](C)Oc2ccc(NC(=O)Nc3ccc(F)cc3)cc2C(=O)N([C@H](C)CO)C[C@@H]1C,n,n,n,n,n
Cc1cc(C)c(NS(=O)(=O)c2ccccc2)c(C)c1NS(=O)(=O)c1ccccc1,n,n,n,n,u
O=c1c(-c2cc(-c3ccc(F)cc3)nc3c2COc2ccc(Cl)cc2-3)coc2ccc(F)cc12,n,x,x,x,n
Cc1ccc(C(=O)CC(=O)c2ccccc2C)c(O)c1,2.6µM,n,u,u,2.3µM
COc1ccc(Cn2c(C)nc3c(c2=O)c2nc4ccccc4nc2n3Cc2ccco2)cc1,15µM,n,u,u,8.2µM
COc1ccc(-c2cc(=O)oc3c4c(ccc23)OCN(Cc2cccc(OC)c2)C4)cc1,10.3µM,x,x,x,16.4µM
